Results taken from the supplement of paper PMC11732987, “Enantioselective OTUD7B fragment discovery through chemoproteomics screening and high-throughput optimisation” (Communications Chemistry, 2025).

Legend:
Assay in all cases: log2 ratio of Biotin-Ahx-Ub-VS probe labelling (fragment/DMSO); higher = less target engagement (more negative = stronger competition), active = hit call of the paper (q ≤ 0.05, log2 ratio ≤ -1)
Conditions in all cases: compound concentration: 200 uM; treatment time: 3 h
USP42 = target: T1, USP42 (UniProt Q9H9J4)
T1 sequence (whole entry): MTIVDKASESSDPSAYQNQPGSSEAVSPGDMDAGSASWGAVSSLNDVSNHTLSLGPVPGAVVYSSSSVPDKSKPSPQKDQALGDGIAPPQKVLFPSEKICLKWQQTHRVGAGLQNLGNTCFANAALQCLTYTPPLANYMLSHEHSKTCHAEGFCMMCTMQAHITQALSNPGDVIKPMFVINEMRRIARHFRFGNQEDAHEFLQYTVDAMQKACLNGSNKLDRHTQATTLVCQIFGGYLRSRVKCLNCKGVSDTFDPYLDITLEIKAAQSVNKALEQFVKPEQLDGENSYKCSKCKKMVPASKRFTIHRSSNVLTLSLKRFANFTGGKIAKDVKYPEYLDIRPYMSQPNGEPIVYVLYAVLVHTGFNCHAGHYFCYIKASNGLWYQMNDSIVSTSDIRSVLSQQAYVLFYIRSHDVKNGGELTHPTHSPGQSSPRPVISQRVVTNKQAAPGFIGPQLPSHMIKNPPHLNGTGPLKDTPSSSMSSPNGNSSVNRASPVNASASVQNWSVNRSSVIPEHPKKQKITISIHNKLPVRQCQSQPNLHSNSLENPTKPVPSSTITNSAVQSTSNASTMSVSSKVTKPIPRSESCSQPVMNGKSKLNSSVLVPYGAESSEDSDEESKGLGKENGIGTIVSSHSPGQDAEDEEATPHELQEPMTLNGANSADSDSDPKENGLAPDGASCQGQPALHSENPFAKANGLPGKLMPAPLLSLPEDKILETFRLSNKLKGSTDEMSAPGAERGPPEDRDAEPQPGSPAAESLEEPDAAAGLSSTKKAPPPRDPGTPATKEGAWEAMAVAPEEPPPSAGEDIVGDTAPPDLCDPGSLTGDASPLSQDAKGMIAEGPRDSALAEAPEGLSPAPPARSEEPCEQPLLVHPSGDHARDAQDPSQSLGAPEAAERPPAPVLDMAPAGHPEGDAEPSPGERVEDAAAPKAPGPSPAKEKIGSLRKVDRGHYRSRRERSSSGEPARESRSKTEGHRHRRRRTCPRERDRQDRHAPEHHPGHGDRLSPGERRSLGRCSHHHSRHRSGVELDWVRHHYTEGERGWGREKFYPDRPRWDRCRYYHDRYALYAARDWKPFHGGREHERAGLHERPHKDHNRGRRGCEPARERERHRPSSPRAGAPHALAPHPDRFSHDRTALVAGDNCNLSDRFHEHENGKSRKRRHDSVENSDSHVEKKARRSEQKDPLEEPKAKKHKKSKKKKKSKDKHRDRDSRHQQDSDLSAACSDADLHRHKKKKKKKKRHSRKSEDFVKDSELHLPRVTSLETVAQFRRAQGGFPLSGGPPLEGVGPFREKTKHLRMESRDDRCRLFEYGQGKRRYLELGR
In short: (§1)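 Average log2 ratios of fragment over vehicle were obtained by unpaired t-test from global-median-normalised Spectronaut label-free quantities. Proteins with ≥2 unique peptides were included. HEK293T lysate (495 µg per sample) was treated in triplicate with fragment at 200 µM or vehicle for 3 h, then with Biotin-Ahx-Ub-VS at 0.5 µM final for 1 h, and labelled DUBs were NeutrAvidin-enriched and run by diaPASEF LC-MS/MS.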

USP46 = USP46 (UniProt P62068)
Chain of USP46 (P62068 whole entry): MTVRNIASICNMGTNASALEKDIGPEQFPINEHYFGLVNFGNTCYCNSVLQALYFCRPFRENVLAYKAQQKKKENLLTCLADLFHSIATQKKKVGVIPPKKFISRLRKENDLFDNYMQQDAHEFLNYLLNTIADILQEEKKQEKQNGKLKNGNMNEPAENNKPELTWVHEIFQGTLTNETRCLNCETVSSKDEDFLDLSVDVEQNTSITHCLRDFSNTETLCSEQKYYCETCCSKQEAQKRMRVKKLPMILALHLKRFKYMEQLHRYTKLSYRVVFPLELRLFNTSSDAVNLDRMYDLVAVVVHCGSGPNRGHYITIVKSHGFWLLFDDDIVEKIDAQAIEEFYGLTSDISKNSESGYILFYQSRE
In short: as §1

USP47 = target: T2, USP47 (UniProt Q96K76)
T2 sequence (whole entry): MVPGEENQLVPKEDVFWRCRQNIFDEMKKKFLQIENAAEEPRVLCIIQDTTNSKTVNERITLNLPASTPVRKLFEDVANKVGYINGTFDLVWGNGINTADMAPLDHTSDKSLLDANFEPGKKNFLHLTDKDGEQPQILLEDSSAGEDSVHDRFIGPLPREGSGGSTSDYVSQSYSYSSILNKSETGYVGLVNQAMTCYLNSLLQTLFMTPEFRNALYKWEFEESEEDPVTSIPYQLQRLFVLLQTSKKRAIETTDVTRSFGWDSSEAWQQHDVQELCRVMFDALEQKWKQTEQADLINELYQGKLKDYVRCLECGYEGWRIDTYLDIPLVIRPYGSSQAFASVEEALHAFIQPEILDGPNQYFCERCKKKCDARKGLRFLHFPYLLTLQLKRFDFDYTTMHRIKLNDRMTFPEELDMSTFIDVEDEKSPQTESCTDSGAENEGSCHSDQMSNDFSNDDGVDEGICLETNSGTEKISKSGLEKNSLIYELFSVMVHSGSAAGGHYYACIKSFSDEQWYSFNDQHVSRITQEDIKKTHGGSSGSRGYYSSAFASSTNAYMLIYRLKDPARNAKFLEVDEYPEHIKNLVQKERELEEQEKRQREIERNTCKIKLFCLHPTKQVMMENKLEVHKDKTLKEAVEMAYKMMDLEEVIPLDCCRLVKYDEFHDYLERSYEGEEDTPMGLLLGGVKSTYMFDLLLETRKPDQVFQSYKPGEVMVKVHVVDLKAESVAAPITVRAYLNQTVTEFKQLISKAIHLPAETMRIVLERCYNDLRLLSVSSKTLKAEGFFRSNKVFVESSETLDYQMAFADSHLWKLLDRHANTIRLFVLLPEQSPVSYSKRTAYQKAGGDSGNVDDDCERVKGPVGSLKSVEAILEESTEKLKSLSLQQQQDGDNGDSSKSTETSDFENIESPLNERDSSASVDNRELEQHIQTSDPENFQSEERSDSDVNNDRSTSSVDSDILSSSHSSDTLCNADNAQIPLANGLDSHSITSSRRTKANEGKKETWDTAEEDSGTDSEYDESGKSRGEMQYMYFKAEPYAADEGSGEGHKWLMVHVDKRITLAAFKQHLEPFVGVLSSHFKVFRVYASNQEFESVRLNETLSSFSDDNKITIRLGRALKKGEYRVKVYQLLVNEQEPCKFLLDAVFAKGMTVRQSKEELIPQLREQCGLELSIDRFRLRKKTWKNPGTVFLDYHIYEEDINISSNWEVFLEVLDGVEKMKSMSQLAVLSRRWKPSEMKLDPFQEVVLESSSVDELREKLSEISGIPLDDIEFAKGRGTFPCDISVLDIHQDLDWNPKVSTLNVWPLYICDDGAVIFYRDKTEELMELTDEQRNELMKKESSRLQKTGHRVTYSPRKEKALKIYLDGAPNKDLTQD
In short: as §1

USP48 = target: T3, USP48 (UniProt Q86UV5)
T3 sequence (whole entry): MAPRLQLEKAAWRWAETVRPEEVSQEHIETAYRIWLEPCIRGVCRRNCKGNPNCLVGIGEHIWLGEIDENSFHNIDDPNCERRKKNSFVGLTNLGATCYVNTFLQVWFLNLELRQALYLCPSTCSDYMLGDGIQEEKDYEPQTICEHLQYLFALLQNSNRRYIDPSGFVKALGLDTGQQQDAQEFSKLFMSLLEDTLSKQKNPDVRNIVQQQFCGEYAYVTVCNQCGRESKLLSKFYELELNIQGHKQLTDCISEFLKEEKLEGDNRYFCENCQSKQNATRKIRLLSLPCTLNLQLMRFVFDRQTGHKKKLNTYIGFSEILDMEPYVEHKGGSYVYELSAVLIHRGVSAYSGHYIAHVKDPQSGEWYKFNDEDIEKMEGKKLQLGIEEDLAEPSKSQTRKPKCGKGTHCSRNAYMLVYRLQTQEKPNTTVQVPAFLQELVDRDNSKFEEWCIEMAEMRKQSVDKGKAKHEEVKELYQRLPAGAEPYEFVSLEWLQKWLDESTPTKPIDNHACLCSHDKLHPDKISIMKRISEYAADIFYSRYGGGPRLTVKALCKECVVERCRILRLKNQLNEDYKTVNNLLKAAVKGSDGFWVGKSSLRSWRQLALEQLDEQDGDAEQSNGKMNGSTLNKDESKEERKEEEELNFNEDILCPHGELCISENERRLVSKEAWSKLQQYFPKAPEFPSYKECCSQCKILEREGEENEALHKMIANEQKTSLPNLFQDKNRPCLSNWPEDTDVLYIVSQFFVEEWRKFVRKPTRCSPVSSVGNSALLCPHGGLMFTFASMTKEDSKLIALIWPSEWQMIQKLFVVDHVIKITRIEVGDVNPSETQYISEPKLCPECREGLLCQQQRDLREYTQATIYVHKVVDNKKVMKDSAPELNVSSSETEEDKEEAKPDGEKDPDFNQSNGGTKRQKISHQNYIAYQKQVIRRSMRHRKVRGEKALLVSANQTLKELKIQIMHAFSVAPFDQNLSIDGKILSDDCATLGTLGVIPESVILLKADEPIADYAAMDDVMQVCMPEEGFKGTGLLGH
In short: as §1

USP5 = target: T4, USP5 (UniProt P45974)
T4 sequence (whole entry): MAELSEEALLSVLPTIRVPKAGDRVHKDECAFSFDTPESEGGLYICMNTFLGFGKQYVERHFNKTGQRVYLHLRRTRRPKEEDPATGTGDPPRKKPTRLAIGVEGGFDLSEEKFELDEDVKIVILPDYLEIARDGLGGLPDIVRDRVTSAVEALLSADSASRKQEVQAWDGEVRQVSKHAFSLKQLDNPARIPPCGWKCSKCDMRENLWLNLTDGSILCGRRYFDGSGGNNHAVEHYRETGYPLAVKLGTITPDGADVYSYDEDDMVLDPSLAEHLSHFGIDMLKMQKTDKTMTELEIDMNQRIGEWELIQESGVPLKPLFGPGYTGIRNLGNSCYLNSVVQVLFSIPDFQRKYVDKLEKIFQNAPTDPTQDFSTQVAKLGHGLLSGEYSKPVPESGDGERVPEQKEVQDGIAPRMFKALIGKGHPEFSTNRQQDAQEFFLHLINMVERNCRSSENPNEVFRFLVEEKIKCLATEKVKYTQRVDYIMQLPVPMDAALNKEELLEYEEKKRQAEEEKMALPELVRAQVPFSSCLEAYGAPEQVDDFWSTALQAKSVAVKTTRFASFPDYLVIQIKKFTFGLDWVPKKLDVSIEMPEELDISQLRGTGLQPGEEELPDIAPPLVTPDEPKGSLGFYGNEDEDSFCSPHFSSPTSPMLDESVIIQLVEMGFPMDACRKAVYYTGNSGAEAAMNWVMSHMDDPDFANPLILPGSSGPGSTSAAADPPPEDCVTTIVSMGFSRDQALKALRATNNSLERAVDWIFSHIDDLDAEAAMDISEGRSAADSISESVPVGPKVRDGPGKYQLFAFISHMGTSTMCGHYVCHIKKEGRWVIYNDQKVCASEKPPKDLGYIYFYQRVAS
In short: as §1

USP54 = USP54 (UniProt Q70EL1)
Chain of USP54 (Q70EL1 whole entry): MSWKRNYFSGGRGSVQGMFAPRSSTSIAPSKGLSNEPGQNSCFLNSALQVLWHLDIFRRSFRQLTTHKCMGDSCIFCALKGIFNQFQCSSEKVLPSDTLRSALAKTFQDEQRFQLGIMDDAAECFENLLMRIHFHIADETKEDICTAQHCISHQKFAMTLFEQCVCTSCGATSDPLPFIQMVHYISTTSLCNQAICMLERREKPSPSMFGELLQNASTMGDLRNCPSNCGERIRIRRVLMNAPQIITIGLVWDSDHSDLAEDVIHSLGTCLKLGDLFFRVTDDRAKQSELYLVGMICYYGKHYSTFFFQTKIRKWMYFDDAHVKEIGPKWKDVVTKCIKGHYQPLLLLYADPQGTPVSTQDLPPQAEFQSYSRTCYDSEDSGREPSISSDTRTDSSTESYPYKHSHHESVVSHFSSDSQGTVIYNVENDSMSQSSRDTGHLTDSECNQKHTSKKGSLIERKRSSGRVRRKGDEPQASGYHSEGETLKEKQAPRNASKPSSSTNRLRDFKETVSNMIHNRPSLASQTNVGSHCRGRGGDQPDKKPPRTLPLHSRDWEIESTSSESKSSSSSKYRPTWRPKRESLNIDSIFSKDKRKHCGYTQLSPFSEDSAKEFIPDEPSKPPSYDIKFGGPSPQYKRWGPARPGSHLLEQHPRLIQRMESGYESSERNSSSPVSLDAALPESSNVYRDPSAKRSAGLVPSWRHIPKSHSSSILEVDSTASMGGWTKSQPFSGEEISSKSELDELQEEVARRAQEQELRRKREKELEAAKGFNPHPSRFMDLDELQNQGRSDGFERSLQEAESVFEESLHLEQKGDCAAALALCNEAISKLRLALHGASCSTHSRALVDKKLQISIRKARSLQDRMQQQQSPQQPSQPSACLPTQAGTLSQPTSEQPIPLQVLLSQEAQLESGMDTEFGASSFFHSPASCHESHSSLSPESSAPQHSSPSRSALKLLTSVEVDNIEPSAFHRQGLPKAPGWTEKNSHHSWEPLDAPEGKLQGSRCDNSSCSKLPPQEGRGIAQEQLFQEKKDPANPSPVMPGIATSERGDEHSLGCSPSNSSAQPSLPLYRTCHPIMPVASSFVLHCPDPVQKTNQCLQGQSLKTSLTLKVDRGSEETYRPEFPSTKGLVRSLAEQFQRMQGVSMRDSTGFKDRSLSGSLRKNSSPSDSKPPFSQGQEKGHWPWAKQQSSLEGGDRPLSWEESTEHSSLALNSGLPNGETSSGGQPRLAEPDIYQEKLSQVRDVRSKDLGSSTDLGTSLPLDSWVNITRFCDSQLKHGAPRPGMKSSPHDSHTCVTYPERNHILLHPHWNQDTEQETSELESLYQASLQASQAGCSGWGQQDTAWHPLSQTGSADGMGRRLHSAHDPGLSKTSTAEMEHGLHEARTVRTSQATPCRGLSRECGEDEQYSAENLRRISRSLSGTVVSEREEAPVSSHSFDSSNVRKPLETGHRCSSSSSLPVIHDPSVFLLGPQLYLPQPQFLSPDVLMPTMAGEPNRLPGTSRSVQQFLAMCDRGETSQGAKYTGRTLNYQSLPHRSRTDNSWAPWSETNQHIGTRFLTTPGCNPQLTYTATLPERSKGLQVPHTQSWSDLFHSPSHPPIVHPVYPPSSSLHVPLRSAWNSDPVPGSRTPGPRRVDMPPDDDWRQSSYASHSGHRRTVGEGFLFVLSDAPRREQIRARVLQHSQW
In short: as §1

USP7 = USP7 (UniProt Q93009)
Chain of USP7 (Q93009 whole entry, looked up): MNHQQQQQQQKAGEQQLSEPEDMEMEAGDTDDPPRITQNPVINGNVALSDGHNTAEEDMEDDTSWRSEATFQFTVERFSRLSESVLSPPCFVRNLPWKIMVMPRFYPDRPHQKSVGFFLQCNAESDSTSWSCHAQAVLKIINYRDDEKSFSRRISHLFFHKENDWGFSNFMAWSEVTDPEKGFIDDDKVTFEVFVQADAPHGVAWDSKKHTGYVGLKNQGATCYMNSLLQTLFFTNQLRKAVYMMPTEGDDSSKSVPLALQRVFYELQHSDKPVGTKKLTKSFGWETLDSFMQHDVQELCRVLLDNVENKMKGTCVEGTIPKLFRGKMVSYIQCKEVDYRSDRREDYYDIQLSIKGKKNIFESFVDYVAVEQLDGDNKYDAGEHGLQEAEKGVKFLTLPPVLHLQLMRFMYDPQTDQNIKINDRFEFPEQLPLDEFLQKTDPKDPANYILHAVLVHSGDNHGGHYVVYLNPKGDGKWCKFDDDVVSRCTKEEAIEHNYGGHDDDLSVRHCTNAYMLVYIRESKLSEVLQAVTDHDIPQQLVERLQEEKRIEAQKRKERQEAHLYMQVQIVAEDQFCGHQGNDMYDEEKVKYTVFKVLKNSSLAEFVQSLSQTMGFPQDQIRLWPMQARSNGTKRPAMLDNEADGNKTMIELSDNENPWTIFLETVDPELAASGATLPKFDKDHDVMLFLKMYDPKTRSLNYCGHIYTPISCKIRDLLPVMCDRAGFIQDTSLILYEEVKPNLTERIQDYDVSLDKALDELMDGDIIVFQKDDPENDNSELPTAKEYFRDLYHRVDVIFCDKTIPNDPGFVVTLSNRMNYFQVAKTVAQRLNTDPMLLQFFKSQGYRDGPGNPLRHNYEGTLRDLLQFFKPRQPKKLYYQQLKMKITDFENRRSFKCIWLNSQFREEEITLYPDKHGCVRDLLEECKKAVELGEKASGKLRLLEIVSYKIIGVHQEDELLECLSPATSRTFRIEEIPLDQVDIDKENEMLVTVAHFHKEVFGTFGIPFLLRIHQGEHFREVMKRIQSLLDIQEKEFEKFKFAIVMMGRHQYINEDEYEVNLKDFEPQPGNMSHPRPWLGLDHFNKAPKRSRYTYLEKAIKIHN
In short: as §1

USP8 = target: T5, USP8 (UniProt P40818)
T5 sequence (whole entry): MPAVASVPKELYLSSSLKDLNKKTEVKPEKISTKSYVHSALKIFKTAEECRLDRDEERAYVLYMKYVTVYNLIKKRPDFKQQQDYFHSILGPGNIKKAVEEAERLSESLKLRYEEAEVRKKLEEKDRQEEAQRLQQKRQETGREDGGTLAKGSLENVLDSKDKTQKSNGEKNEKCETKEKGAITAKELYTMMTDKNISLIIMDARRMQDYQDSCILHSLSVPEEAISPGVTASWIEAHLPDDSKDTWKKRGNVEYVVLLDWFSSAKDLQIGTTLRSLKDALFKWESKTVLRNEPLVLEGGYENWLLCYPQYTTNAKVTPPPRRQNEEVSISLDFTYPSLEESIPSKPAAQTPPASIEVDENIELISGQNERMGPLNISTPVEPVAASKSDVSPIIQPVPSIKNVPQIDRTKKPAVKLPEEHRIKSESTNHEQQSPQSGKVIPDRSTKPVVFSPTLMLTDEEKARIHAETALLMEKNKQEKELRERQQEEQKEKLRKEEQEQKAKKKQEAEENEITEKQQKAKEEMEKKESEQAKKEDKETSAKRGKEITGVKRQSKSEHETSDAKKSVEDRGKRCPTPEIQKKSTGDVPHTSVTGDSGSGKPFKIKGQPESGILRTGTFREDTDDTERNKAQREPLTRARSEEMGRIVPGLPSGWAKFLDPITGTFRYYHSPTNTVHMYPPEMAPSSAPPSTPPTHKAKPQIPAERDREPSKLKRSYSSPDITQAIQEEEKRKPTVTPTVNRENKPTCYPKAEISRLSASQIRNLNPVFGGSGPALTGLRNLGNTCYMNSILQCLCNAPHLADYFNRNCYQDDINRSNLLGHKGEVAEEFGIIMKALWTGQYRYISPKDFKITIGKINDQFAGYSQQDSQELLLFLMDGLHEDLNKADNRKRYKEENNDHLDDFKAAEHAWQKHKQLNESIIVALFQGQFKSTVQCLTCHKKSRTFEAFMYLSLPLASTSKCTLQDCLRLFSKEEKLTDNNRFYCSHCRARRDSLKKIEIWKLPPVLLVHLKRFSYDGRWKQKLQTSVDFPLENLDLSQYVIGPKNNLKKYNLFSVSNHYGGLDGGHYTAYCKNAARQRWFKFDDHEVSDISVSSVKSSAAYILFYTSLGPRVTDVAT
In short: as §1

USP9X = USP9X (UniProt Q93008)
In short: as §1

UniProt O00487 = target: UniProt O00487
Chain of UniProt O00487 (O00487 whole entry): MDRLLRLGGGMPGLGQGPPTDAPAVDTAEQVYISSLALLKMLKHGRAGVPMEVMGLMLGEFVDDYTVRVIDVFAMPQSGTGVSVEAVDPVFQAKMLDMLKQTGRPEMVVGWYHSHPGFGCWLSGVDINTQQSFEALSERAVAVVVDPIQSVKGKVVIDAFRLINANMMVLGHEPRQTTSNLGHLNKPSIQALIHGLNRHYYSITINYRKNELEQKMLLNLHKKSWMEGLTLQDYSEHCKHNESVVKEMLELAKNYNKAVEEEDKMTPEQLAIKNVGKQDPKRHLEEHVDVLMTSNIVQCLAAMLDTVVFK
In short: as §1

Measured: log2 ratio of Biotin-Ahx-Ub-VS probe labelling

CCN(C(=O)CCl)C1CCCCC1
inactive: USP42 0.177 | USP46 -0.202 | USP47 -0.157 | USP48 -0.238 | USP5 0.443 | USP54 0.0425 | USP7 -0.372 | USP8 0.0715 | USP9X -0.0791 | UniProt O00487 0.0502
